C diff HTS: inhibitors of Clostridium difficile growth. Clostridium difficile clinical isolate growth, OD600, 24 h; active compounds read low. growth activity, negative = inhibition, % at 16 µg/mL (by protocol). 86,000 compounds, 0.25% hits;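 active = mean growth activity at or below -80% and every replicate also at or below -80%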;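 also: 0% = DMSO wells and -100% = levofloxacin 16 µg/mL wells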
An asterisk follows results filed as active; ! = a repeat was not active. The sample as a whole holds a higher share of hits than the screen did.

SMILES	C diff HTS
O=C(Nc1ccccc1)N1C[C@@H]2N[C@H](C1)C2c1ccc(-c2ccccc2F)cc1 (some centres not stated)	39
C[C@H](CO)N1C[C@H](C)[C@@H](CN(C)C(=O)c2cccnc2)Oc2ncc(-c3ccc(C#N)cc3)cc2C1=O	-2
COc1ccc(NC(=O)N(C)C[C@H]2Oc3ccc(NC(=O)CCCCCC(=O)Nc4ccccc4N)cc3CC(=O)N([C@@H](C)CO)C[C@H]2C)cc1	-4
C[C@@H]1CN([C@H](C)CO)S(=O)(=O)c2ccc(/C=C/c3ccccc3)cc2O[C@H]1CN(C)Cc1ccc(C(=O)O)cc1	-98*
CNC(=O)C[C@H]1CC[C@H]2[C@@H](COC[C@H](O)CN2C(=O)Nc2ccc(Cl)c(Cl)c2)O1	-28
O=C(C[C@H]1CC[C@@H]2[C@H](COC[C@@H](O)CN2C(=O)Nc2ccc(Cl)c(Cl)c2)O1)NC1CCC1	48
O=C(O)[C@@H]1[C@@H](CO)[C@@H]2Cn3c(ccc(C4=CCCCC4)c3=O)[C@@H]2N1C(=O)Cc1cccnc1	-3
COc1cccc(S(=O)(=O)N2C[C@@H]3N[C@H](C2)C3c2ccc(-c3cccc(C)c3)cc2)c1 (some centres not stated)	-94*!
COc1ccc(CN(C)C[C@@H]2Oc3c(NC(=O)Nc4ccc(C(F)(F)F)cc4)cccc3C(=O)N([C@@H](C)CO)C[C@H]2C)cc1	15
CCNC(=O)C[C@H]1CC[C@@H]2[C@H](COC[C@H](O)CN2C(=O)Nc2ccc(C(F)(F)F)cc2)O1	-88*
C[C@H]1CN([C@@H](C)CO)S(=O)(=O)c2ccc(/C=C/c3ccccc3)cc2O[C@H]1CN(C)Cc1ccc(C(=O)O)cc1	1
C[C@@H]1CN([C@@H](C)CO)C(=O)c2cc(NC(=O)NC3CCCCC3)ccc2O[C@@H](C)CCCCO[C@@H]1CN(C)S(=O)(=O)c1cn(C)cn1	-1
OC[C@H]1Nc2ccc(-c3ccccc3)cc2[C@@H]2[C@H]1CCN2Cc1ccccc1F	-101*
COc1ccc2c3c([nH]c2c1)[C@@H](CO)N(C(=O)Nc1ccc(F)cc1)CC31CN(S(=O)(=O)c2cccc(F)c2)C1	-3
COc1ccc(CN(C)C[C@@H]2OCCCC[C@@H](C)Oc3ccc(NC(=O)Nc4cccc5ccccc45)cc3C(=O)N([C@H](C)CO)C[C@H]2C)cc1	25
Cc1cccc(S(=O)(=O)N2CCCCN3[C@H](CO)[C@H](c4ccc(C#CC(C)C)cc4)[C@@H]3C2)c1	-4
COc1ccc2c3c(n(C)c2c1)[C@H](CO)N(CC1CC1)CC31CN(S(=O)(=O)c2cccs2)C1	10
N#Cc1ccc(-c2ccc(C3[C@@H]4CN(C(=O)Nc5ccc(C(F)(F)F)cc5)C[C@H]3N4)cc2)cc1 (some centres not stated)	-96*!
N#Cc1ccc(-c2ccc(C3[C@@H]4CN(C(=O)C5CC5)C[C@H]3N4)cc2)cc1 (some centres not stated)	-11
C[C@@H]1CN([C@H](C)CO)C(=O)c2cc(NC(=O)CCC(F)(F)F)ccc2O[C@@H](C)CCCCO[C@H]1CN(C)C(=O)Cc1ccccc1	-3
N#C[C@@H]1[C@H](c2ccccc2-c2ccc(F)cc2)[C@H](CO)N1C(=O)NC1CCCCC1	7
C[C@H]1CN([C@@H](C)CO)C(=O)Cc2cc(NC(=O)CCN3CCOCC3)ccc2O[C@H]1CN(C)Cc1ccncc1	2
CO[C@H]1CN(C)C(=O)c2ccc(NC(C)=O)cc2OC[C@@H](C)N(C(=O)Cc2cccnc2)C[C@@H]1C	2
COc1ccc(C#Cc2ccc([C@H]3[C@@H](CO)N4CCCCN(Cc5ccccc5F)C[C@H]34)cc2)cc1	-100*
Cc1cccc(S(=O)(=O)N2C[C@@H]3N[C@H](C2)C3c2ccc(-c3cccnc3)cc2)c1 (some centres not stated)	-15
SMILES	C diff HTS
O=C(c1ccccc1)N1CC[C@@H]2[C@@H](CO)Nc3ccc(C#Cc4ccccc4F)cc3[C@@H]21	91
Fc1ccccc1CN1[C@@H]2CNC[C@H]1C2c1ccc(-c2ccccc2)cc1 (some centres not stated)	-8
COc1ccc(CN(C)C[C@H]2OCCCC[C@H](C)Oc3ccc(NC(=O)Nc4cccc5ccccc45)cc3C(=O)N([C@@H](C)CO)C[C@H]2C)cc1	0
CCCNC(=O)C[C@@H]1CC[C@@H]2[C@H](COC[C@H](O)CN2C(=O)Nc2ccc(Cl)c(Cl)c2)O1	-102*!
CC(C)(O)C#Cc1ccc([C@@H]2[C@@H](CO)N3CCCCN(Cc4ccccc4F)C[C@@H]23)cc1	6
O=C(C[C@H]1CC[C@H]2[C@@H](COC[C@H](O)CN2C(=O)Nc2ccc(Cl)c(Cl)c2)O1)NCc1ccc(Cl)cc1	-49
COc1ccc(NC(=O)Nc2ccc3c(c2)CC(=O)N([C@H](C)CO)C[C@H](C)[C@@H](CN(C)C(=O)Nc2ccc(OC)cc2)O3)cc1	-1
Cc1ccccc1-c1ccc(C2[C@@H]3CN(C(=O)Cc4ccccc4)C[C@H]2N3)cc1 (some centres not stated)	61
C[C@@H]1CN([C@@H](C)CO)C(=O)c2cccc(NC(=O)Nc3ccccc3)c2O[C@@H]1CN(C)Cc1ccc(-c2ccccc2)cc1	-102*
CCC(=O)NC[C@H]1N[C@H](CO)[C@@H]1c1ccc(C2=CCCC2)cc1	-4
Cc1noc(C)c1NC(=O)N[C@@H]1CC[C@H](CC(=O)N2CCCCC2)O[C@@H]1CO	6
CO[C@H]1CN(C)C(=O)c2cc(NC(=O)Nc3ccc(Cl)cc3)ccc2OC[C@@H](C)NC[C@@H]1C	0
Cc1noc(C)c1NC(=O)NCC[C@H]1CC[C@@H](NC(=O)c2ccccc2)[C@H](CO)O1	6
C[C@@H]1CCCCO[C@H](CN(C)Cc2ccc3c(c2)OCO3)[C@@H](C)CN([C@H](C)CO)C(=O)c2cc(NC(=O)Nc3ccc(C(F)(F)F)cc3)ccc2O1	-53
CN1CCN(C(=O)C[C@H]2CC[C@@H]3[C@H](COC[C@H](O)CN3C(=O)c3ccc(F)cc3)O2)CC1	3
COc1cc(CN2C[C@@H]3N[C@H](C2)C3c2ccc(-c3ccccc3C)cc2)cc(OC)c1 (some centres not stated)	-99*
C[C@@H]1CN([C@H](C)CO)C(=O)c2cc(C#CC3CCCC3)cnc2O[C@H]1CN(C)C(=O)c1ccncc1	-2
COc1ccc(NC(=O)Nc2cccc3c2O[C@H](CN(C)Cc2ccc(C(F)(F)F)cc2)[C@H](C)CN([C@@H](C)CO)C3=O)cc1	-101*
C/C=C/c1ccc([C@H]2[C@@H](CO)N3C(=O)CN(S(=O)(=O)c4cccc(F)c4)C[C@@H]23)cc1	0
Cc1ccc(-c2cnc3c(c2)C(=O)N([C@@H](C)CO)C[C@@H](C)[C@H](CN(C)C(=O)c2cccnc2)O3)cc1	-6
C[C@H]1CN([C@@H](C)CO)C(=O)c2cccc(NC(=O)Nc3ccc(C(F)(F)F)cc3)c2O[C@H]1CN(C)Cc1ccc(Oc2ccccc2)cc1	81
CC(C)NC(=O)N(C)C[C@@H]1Oc2ncc(-c3cccc(F)c3)cc2C(=O)N([C@H](C)CO)C[C@@H]1C	-1
COc1cccc(CN2[C@@H]3CNC[C@H]2[C@H]3c2ccc(-c3ccccc3OC)cc2)c1	-8
C[C@H]1CCCCO[C@H](CN(C)CC2CC2)[C@@H](C)CN([C@@H](C)CO)C(=O)c2cc(NC(=O)Nc3ccc4c(c3)OCO4)ccc2O1	4
O=C(Nc1ccccc1)N[C@H]1CC[C@H](CCn2cc(C3(O)CCCC3)nn2)O[C@H]1CO	6
CN1c2ccc(-c3ccc(F)cc3)cc2[C@@H]2[C@@H](CCN2S(=O)(=O)c2cccc(F)c2)[C@H]1CO	5
COc1cccc(-c2ccc(C3[C@@H]4CN(Cc5ccccn5)C[C@H]3N4)cc2)c1 (some centres not stated)	13
O=S(=O)(c1ccccc1)N1C[C@@H]2[C@H](c3ccccc31)[C@@H](CO)N2Cc1ccc(F)cc1	49
C[C@@H]1CN([C@@H](C)CO)C(=O)Cc2cc(NC(=O)Nc3ccc(F)cc3)ccc2O[C@@H]1CN(C)C(=O)Nc1ccc(F)cc1	-6

Compound activity from PubChem BioAssay.
